In the library only some 3.7% were active in any assay of this set; here they are far more common.
Bead autofluor = flagged as autofluorescent in microsphere protease counterscreen | AID 624483 | fluorescence intensity (concentration not given with the values) | compound autofluorescence counterscreen, microsphere flow cytometry; stronger effect = higher value | 360,000 compounds, 3.1% hits; in the data active means fluorescence intensity above about 16000; inconclusive means no clear call, values can overlap the other calls
BoNT-A LC inh2 = BoNT A light chain protease inhibition. inhibition, % at 10 µM. multiplex microsphere protease substrate cleavage, flow cytometry. 360,000 compounds, 0.17% hits. AID 588499
MazEF act = activators of E. coli MazEF toxin-antitoxin RNase. P0AE70. FAM/BHQ RNA-DNA oligo cleavage fluorescence, 5 h. activation, % at 20 µM. 350,000 compounds, 0.32% hits. AID 504720; in the data active means activation above about 50%
Target sequence (P0AE70 whole entry, looked up): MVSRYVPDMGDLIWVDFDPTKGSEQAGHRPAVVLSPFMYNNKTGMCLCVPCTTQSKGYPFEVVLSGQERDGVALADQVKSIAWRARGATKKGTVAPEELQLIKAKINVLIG
Anthrax LF prot = inhibitors of Bacillus anthracis lethal factor protease | P15917 | 360,000 compounds, 0.12% hits | multiplex microsphere protease cleavage assay, LF | AID 588501 | inhibition, % at 10 µM
BoNT-F LC inh = BoNT F light chain protease inhibition; Multiplex microsphere protease cleavage assay, flow cytometry; inhibition, % at 10 µM; 360,000 compounds, 0.22% hits; AID 588497; in the data active means inhibition above about 35%, passing the limit was not always enough; inconclusive means no clear call, values can overlap the other calls
Numbers stand for hits; . = inactive; ? = inconclusive; / = no result shown. Unless noted, no stated cut-off is given here; in the data, active means inhibition above about 30%; inconclusive means no clear call, values can overlap the other calls; inactive means below that.

SMILES	Bead autofluor	BoNT-A LC inh2	MazEF act	Anthrax LF prot	BoNT-F LC inh
COc1ccc(CNC(=O)CCNS(=O)(=O)c2ccc(Cl)cc2)cc1	.	.	.	.	.
CN(CC(=O)Nc1ccc(F)c(F)c1F)C(=O)C1CCCO1 (centres undefined)	/	/	.	/	/
C/C(=N\Nc1cc(Cl)nc(C)n1)c1ccc(C)cc1	22065	.	.	.	.
COc1ccc(CCNC(=O)CSC2=NS(=O)(=O)c3ccccc3N2)cc1OC	.	.	.	.	.
CCOCc1nnc(NC(=O)C2CC(=O)N(C3CCCC3)C2)s1 (centres undefined)	.	.	.	.	.
CCOC(=O)c1cc(C(C)=O)n2ccccc12	.	.	.	.	.
CCCCC(=O)Nc1ccc(NC(=O)c2ccc3c(c2)OCO3)cc1OC	22707	.	.	.	.
CN(CCO)c1cc(Sc2nc3ccccc3s2)c2nonc2c1[N+](=O)[O-]	21417	.	.	.	.
CCCC[C@@H]1CNCCN1CCc1cccc2ccccc12	.	.	.	.	.
CCn1c(Cc2ccccc2)nnc1SCC(=O)Nc1nc(C)c(C)s1	21539	.	.	.	.
COc1ccc(CC2C(=O)NC(C)C(=O)N(C)C3Cc4ccc(cc4)Oc4cc(ccc4O)CC(C(=O)NC(C)C(=O)NC(C)C(=O)N2C)N(C)C3=O)cc1 (centres undefined)	.	.	.	.	.
O=C(Nc1ccc2c(c1)OCO2)Nc1cnccn1	21245	.	.	.	.
Cc1nc2c(ncn2-c2ccccc2)c(=O)n1NC(=O)CN1CCN(C)CC1	.	.	.	.	.
COc1ccccc1C(=O)Nc1ccc2c(c1)nc1n2CCSC1	?	.	.	.	.
CCOc1ccc(S(=O)(=O)Nc2cccc(C(=O)N(C)CC(=O)Nc3cccc(OC)c3)c2)cc1	.	.	.	.	.
CC(Sc1nnc(C2CC2)n1Cc1ccccc1)C(=O)N1CCNC1=O (centres undefined)	.	.	.	.	.
CN(C)S(=O)(=O)N1CCN(c2cccc(Cl)c2)CC1	21047	?	.	.	.
COCCn1c(SCC(=O)Nc2ccc(S(=O)(=O)N3CCOCC3)cc2)nc2ccccc21	23038	?	.	.	.
CCCOc1cc(C)c(S(=O)(=O)NCCOC)cc1C	21763	.	.	.	.
Cc1ccc(F)cc1NC(=O)C1CCCN(c2ncccn2)C1 (centres undefined)	20027	.	.	.	.
C=C1CC(C)OC(c2ccccc2OCC(O)CN2CCCCC2)C1 (centres undefined)	21660	?	.	.	.
C=CCn1c(SCc2nc3ccccc3[nH]2)nnc1-c1cccc(OC)c1	22532	.	.	.	.
COc1ccc(N=Cc2nc(-c3ccccc3)oc2OC(C)=O)cc1	?	.	.	.	?
CC(C)(C)OC(=O)[C@H](Cc1ccccc1)NC(=O)c1nc[nH]c1C(=O)N1CCNCC1	.	.	.	.	.
CC(C)C(O)P(=O)(OCc1ccccc1)c1ccc(N(C)C)cc1 (centres undefined)	20468	.	.	.	.
SMILES	Bead autofluor	BoNT-A LC inh2	MazEF act	Anthrax LF prot	BoNT-F LC inh
Clc1ccc(-c2nnc(-c3ccc(Br)o3)o2)c(Cl)c1	22190	.	.	.	.
c1cc(Nc2cccc3nccnc23)c2nccnc2c1	.	.	51	.	.
O=C(CCCSc1nc2ccccc2[nH]1)N1CCN(c2ccccc2)CC1	20365	.	.	.	.
N#Cc1c(N)[nH]c(=S)c(C#N)c1-c1ccccc1	20825	.	.	.	.
c1nc(N2CCOCC2)c2c3c(sc2n1)CCCC3	23015	.	.	.	.
COCC(=O)NNC(=S)Nc1cccc(C)c1C	.	.	.	.	.
O=C(Nc1ccc(Cl)cc1C(=O)NCC1CCCO1)c1ccco1 (centres undefined)	23431	.	.	.	.
CC(=O)Nc1ccc(NC(=O)C(F)(F)F)cc1	22771	?	.	.	.
CN(Cc1ccccc1)C(CNS(=O)(=O)c1ccccc1)c1ccccc1 (centres undefined)	.	.	.	.	.
CSc1nnc(-c2cc(C)on2)n1-c1ccccc1	.	.	.	.	.
CC(Sc1nnc(NC2CCCCC2)s1)C(=O)Nc1ccc2c(c1)C(=O)c1ccccc1C2=O (centres undefined)	.	.	.	.	.
Cc1sc(NC(=O)c2ccc(Cl)s2)c(C(N)=O)c1C	16138	.	.	.	.
COc1cccc(NC(=O)CSc2nnc3ccc(-c4ccccn4)nn23)c1	.	.	.	.	.
Cc1ccc(NC(=O)COC(=O)CN2C(=O)c3ccccc3C2=O)cc1	.	.	.	.	.

Screens as filed in PubChem BioAssay.
